SMILES strings stand for the structures. Results filed as inconclusive are left out. The source made the active and inactive calls. How the source made its calls: active means hit-call score of the fitted dose curve at least 0.9, where 1 is the maximum; inconclusive means response in the unintended direction; inactive means score below 0.9.

Sequence of human Adrenergic, Beta 1 Receptor (Adrb1), ADRB1 (gene 153) (P08588 whole entry, looked up): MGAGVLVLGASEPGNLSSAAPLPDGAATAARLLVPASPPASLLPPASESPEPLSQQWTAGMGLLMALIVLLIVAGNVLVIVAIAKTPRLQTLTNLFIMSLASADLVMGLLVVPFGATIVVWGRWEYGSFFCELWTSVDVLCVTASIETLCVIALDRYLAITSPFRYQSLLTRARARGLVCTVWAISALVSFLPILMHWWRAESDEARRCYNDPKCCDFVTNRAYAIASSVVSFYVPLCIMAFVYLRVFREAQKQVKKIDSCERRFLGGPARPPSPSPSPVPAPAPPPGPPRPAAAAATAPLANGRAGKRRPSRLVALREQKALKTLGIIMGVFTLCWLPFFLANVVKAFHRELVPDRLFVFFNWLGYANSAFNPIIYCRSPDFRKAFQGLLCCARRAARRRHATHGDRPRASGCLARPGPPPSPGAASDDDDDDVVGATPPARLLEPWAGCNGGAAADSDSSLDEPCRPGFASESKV

For the test, the target named is human Adrenergic, Beta 1 Receptor (Adrb1), ADRB1 (gene 153) (UniProt P08588). The experiment in a line: NVS_GPCR_hAdrb1: NovaScreen (NVS) G Protein-Coupled Receptor Assay for human Adrenergic, Beta 1 Receptor (Adrb1) (AID 2283258). Summed up:
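Cell-free radioligand displacement on receptor from human neuroepithelioma cells; 2 h after dosing, filter-based scintillation counting. Primary screen in duplicate at 25 uM, actives retested in concentration series; loss of signal vs DMSO baseline.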
`C=CCc1cc(S(=O)(=O)c2ccc(O)c(CC=C)c2)ccc1O`: the AC50 (usually the concentration at which the activity in the assay is half-maximal) was 20.1 µM (active).

Consider `CCCCCCCCCC`, for which the call was inactive.

Consider `CCCCCCCCCCCCCCCCOS(=O)(=O)O`, for which the AC50 was 3.47 µM (active).

As to `CCN(CC)C(=S)SSC(=S)N(CC)CC`, the AC50 was 2.55 µM (active).

For `CCCCCCCC/C=C\CCCCCCCC(=O)OC[C@@H](O)[C@H]1OC[C@H](O)[C@H]1O`, the AC50 was 43.1 µM (active).

`c1ccc(C(O[C@@H]2CCCN(CCc3ccc4c(c3)OCO4)C2)c2ccccc2)cc1`: the AC50 was 25 µM (active).

Values taken from PubChem BioAssay (EPA / NIEHS).
